Shown are actives, neighbours in structure and some others; about 1.8% of the full set was active somewhere.
PGK inhibitor: T. brucei PGK inhibition | P07378 | PGK/GAPDH coupled, Kinase-Glo luminescence, 60 min | Potency, µM (titrated, usually from 57.5 µM), without a hit: at the top dose activity change, negative = inhibition, usual class: inhibitors | actives 0.043% (n = 380,000) | AID 602233; note: % is set by controls: 0 for no effect and ±100 for the full control effect; nearly all actives have a fitted effect of over 60% in size
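Luminescent ATP detection (Kinase-Glo Plus) follows a 60-minute room-temperature incubation, with wells lacking PGK as controls. Buffer: 100 mM TEA (pH 7.6), 5 mM MgCl2, 0.01% Tween-20. Coupling enzyme GAPDH (100 nM final) supplies unstable 1,3-BPG in-well.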
Tb PFK block: T. brucei PFK enzyme inhibition. T. brucei PFK, ADP-Glo luminescence. actives 0.17% (n = 330,000). Potency, µM (doses to about 57.5 µM), inactives show top-dose activity, negative = inhibition, most hits filed as inhibitors. O15648. AID 485367;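 note: 0% = uninhibited 1x PFK enzyme wells and -100% = no-enzyme wells; nearly all actives have a fitted effect of over 60% in size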
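ADP-Glo luminescence quantified ADP after 45 min at room temperature, with 1.25 nM T. brucei PFK, 0.1 mM ATP and 0.5 mM fructose-6-phosphate in pH 8.0 TEA buffer. qHTS titrations up to 57 µM; curves classified by quality.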
GLP1R cytotox: cytotoxic in the GLP-1 receptor inverse agonist counter-screen | HEK293 cAMP-luciferase reporter cells, luminescence, 24 h | Potency, µM (highest dose often 38.3 µM), inactives show top-dose activity change, negative = inhibition, hits mostly inhibitors | actives 0.13% (n = 410,000) | AID 624418;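 note: loss of luciferase light is scored as toxicity; % is set by controls: 0 for no effect and ±100 for the full control effect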
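Quantitative HTS format, 1536 wells, 200 cells/uL seeded. Compounds: 23 nL, 24 h, 37 °C. Detection: luciferase reagent, luminescence at 12 min RT; decreased signal taken as cytotoxic.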
GLP1R inv ag: inverse agonists of human GLP-1 receptor | P43220 | HEK293 GLP-1R CRE-luciferase, luminescence, 24 h; GLP-1R form is constitutively active | Potency, µM (titrated, usually from 38.3 µM), without a hit: at the highest dose activity change, negative = inhibition, most hits filed as inhibitors | actives 1.6% (n = 410,000); note: % is set by controls: 0 for no effect and ±100 for the full control effect; nearly all actives have a fitted effect of over 55% in size
Target sequence (P43220 whole entry, looked up): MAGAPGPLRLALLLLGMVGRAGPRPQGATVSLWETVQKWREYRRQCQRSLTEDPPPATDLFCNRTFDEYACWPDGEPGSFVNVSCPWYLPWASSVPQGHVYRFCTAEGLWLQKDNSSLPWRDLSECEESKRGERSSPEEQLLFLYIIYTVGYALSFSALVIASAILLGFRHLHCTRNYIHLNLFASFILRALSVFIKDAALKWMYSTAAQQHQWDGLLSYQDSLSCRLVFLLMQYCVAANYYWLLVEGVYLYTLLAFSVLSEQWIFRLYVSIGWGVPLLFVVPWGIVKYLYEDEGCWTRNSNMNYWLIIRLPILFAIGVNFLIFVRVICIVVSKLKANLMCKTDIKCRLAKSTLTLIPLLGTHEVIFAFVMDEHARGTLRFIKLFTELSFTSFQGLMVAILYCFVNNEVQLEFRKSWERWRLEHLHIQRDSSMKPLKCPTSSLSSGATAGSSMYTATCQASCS
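GLP-1R inverse agonism mode: basal reporter luminescence in engineered HEK293 cells measured after one day of compound exposure at 37 deg C, with a 12 min room-temperature detection step.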
Pin1 inh: human Pin1 inhibition | actives 0.009% (n = 390,000) | AID 504891 | Pin1 FP peptide displacement, HiFluor488, 10 min | Potency, µM (series often up to 115 µM), inactives show at the highest dose activity, negative = inhibition, hits mostly inhibitors; active = well fitted inhibition curve with a large enough effect in the polarisation, with a control signal flat, not every such curve was filed as active; inconclusive = small, poorly fitted or top-dose-only effect, or effect the other way, or a change in a side signal; inactive = no such curve, though single readings can be large or run the other way; the % refers to the polarisation; note: % is set by controls: 0 for no effect and ±100 for the full control effect
Target sequence (Q13526 whole entry, looked up): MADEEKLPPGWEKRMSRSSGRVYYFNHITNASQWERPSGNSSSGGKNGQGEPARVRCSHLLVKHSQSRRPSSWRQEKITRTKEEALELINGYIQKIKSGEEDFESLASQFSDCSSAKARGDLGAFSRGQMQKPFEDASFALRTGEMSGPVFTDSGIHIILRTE
GLP-1R agonist: activates the human GLP-1 receptor; AID 624172; Potency, µM (highest dose often 45.6 µM), for inactives: top-dose activation, hits mostly activators; actives 0.007% (n = 380,000); P43220; HEK293 GLP-1R CRE-luciferase, luminescence, 4-6 h; cells express a hypersensitive GLP-1R form; note: % of control where 0% means no effect
The depositor's hits bear a star; i = inactive; ? = inconclusive; / = no result given; [ ] = remark or other dose. Unless noted, calls come from the whole dose curve; as a rule, active = well fitted curve in the direction sought with a large enough effect; inconclusive = small, poorly fitted or top-dose-only effect, or another doubt; inactive = no such curve, though single readings can be large; an effect the other way counts as inactive or inconclusive. Potency is the fitted concentration of half-maximal effect.

SMILES	PGK inhibitor	Tb PFK block	GLP1R cytotox	GLP1R inv ag	Pin1 inh	GLP-1R agonist
CC(C)(C)c1ccc(C(=O)NCC2CCCN2S(=O)(=O)c2ccccc2)cc1 (stereo not given)	-9%	-2%	-21%	5µM*	20%	6%
Cc1c(C(=O)NC(C)c2ccccc2)sc2ncnc(N(C)C3CCCCC3)c12 (stereo not given)	-5%	/	7%	11µM*	-1%	/
O=C(NC1CCCC1)c1cccc(Oc2ccccc2)c1	i	1%	-3%	10µM*	-3%	21%
COc1ccc(OC)c(C2=Nn3c(nnc3-c3cc(OC)ccc3OC)SC2)c1	/	/	/	/	0%	/
O=C(NCc1ccccn1)c1cc(-c2ccc(-c3ccccc3)cc2)nc2ccccc12	/	0%	-8%	2µM*	8%	3%
CCOc1cc(C(=O)Nc2ccc3oc(-c4ccc(F)cc4Cl)nc3c2)cc(OCC)c1OCC	/	/	-6%	?	16%	/
CCc1ccc(S(=O)(=O)c2nnn3c2nc(Nc2ccc(F)cc2)c2cc(Cl)ccc23)cc1	-2%	/	-4%	16%	19%	/
CCn1c(C(=O)NCc2ccc(OC(C)C)cc2)cc2oc3ccccc3c21	/	/	1%	?	-16%	/
COc1ccc(OC)c(S(=O)(=O)N2CCN(S(=O)(=O)c3ccc4c(c3)OCCO4)CC2)c1	/	/	/	/	-1%	/
C=C(C)c1cc2c(s1)c1cnn(Cc3ccccc3F)c(=O)c1n2C	/	/	/	/	0%	/
Cc1c(Cl)cccc1NC(=O)C(=O)NCCc1csc(-c2cccc(F)c2)n1	i	/	-2%	-3%	6%	/
CN(C(=O)c1cc2nc(-c3ccc4c(c3)OCO4)cc(C(F)(F)F)n2n1)c1ccc(OC(F)(F)F)cc1	-7%	/	0%	-2%	1%	0%
Cc1nn(-c2ccc(C(F)(F)F)cn2)c(C)c1Oc1ccccc1O	-4%	0%	-30%	7.9µM*	-10%	-1%
COc1ccc(OCc2cc(C3Nc4ccccc4C(=O)N3Cc3ccccc3)ccc2OC)cc1 (stereo not given)	/	/	/	/	7%	/
O=C(CNC(=O)C1CCCC1)OC(C(=O)Nc1cc(C(F)(F)F)ccc1Cl)c1ccccc1 (stereo not given)	/	/	/	/	0%	/
COc1ccc(OC)c(-c2nnc3n(Cc4ccc(C)cc4)c(=O)c4ccccc4n23)c1	-21%	/	1%	0%	-4%	/
O=C(O)c1ccccc1OC1=NS(=O)(=O)c2ccccc21	/	/	/	/	-3%	/
O=C(Oc1ccccc1Cl)c1ccccc1	i	/	11%	6%	-17%	6%
CC[C@@H]1OC(=O)C[C@H](O)[C@@H](C)[C@@H](O[C@H]2O[C@@H](C)[C@H](O[C@@H]3C[C@](C)(O)[C@H](O)[C@@H](C)O3)[C@@H](N(C)C)[C@@H]2O)[C@@H](C=O)C[C@@H](C)C(=O)/C=C/C(C)=C[C@@H]1CO[C@H]1O[C@@H](C)[C@H](O)[C@H](OC)[C@@H]1OC	/	/	/	/	/	1%
Cc1cccc(-c2nc(NCCCN3CCOCC3)c3ccccc3n2)c1	6%	5%	?	8.9µM*	10%	11%
O=C(c1ccc(Cl)c([N+](=O)[O-])c1)N1CCN(S(=O)(=O)c2ccc(Cl)cc2)CC1	-2%	1%	-9%	?	-3%	-3%
CCOC(=O)c1c(C)[nH]c(C)c1S(=O)(=O)N1CCN(c2cccc(C(F)(F)F)c2)CC1	0%	/	?	5.6µM*	-6%	/
CCOC(=O)c1ccc(N=c2sc(C(=O)OC)cc(=O)n2CCCN2CCOCC2)cc1	2%	-3%	0%	?	11%	-6%
CC1CC(C)(C)CC2(C1)NC(=S)N(c1ccccc1)N2 (stereo not given)	-6%	-12%	-18%	3.5µM*	-3%	0%
O=C(Cc1coc2cc3c(cc12)CCC3)NCC1(N2CCCCC2)CCCCC1	19%	1%	?	10µM*	11%	9%
SMILES	PGK inhibitor	Tb PFK block	GLP1R cytotox	GLP1R inv ag	Pin1 inh	GLP-1R agonist
O=C(NCC1CCCO1)C(c1cccs1)N(C(=O)c1ccc(-c2ccccc2)[nH]1)C1CCCC1 (stereo not given)	i	3%	-2%	10µM*	66%	-2%
Cc1ccc(NS(=O)(=O)c2cc3c(cc2-c2ccccc2)NC(=O)CO3)cc1C	/	/	/	/	23%	/
CCc1ccc(/C=N/NC(=S)NCCc2ccccc2)cc1	-13%	2%	?	?	5%	7%
CCOC(=O)C1=C(NC(=S)NC(=O)c2ccccc2)c2ccccc2CC1(C)CC (stereo not given)	-8%	-1%	11µM*	5µM*	9%	-2%
O=C(O)c1cccc(N2C(=O)/C(=C/c3ccc(SCc4ccc(Cl)cc4)o3)SC2=S)c1	35µM*	18%	1%	-8%	?	0%
CC(C)CN(C[C@@H](O)[C@H](Cc1ccccc1)NC(=O)O[C@H]1CCOC1)S(=O)(=O)c1ccc(N)cc1	/	/	/	/	/	0%
COc1ccc(NC(=O)CCCSc2nc(-c3ccco3)cc(C(F)(F)F)n2)cc1OC	-1%	0%	-8%	11µM*	?	8%
CC(C)NC(=S)N/N=C/C1=CCC2CC1C2(C)C (stereo not given)	-1%	-4%	?	8.9µM*	-1%	17%
CC1(C)c2ccccc2N2CC(=O)N[C@@]21/C=C/C=C/c1ccccc1	i	-3%	-9%	3.5µM*	-9%	-2%
Cc1ccc(N2C(=O)N(CC(=O)Nc3cc(C)cc(C)c3)C(=O)C2C)cc1 (stereo not given)	-5%	-8%	-9%	4µM*	6%	23%
CCc1ccccc1NC(=O)CSc1ncc2c(n1)-c1ccccc1N(Cc1ccc(C)cc1)S2(=O)=O	-3%	/	1%	6%	4%	/
Cc1ccc(N2C(=O)N(CC(=O)Nc3cc(Cl)ccc3C)C(=O)C2C)cc1 (stereo not given)	i	7%	8%	10µM*	1%	-3%
COc1ccc(C(=O)c2c(C(F)(F)F)oc3c2C(=O)c2ccccc2C3=O)cc1	-8%	-2%	-18%	7.1µM*	-11%	-34%
Cc1ccc(S(=O)(=O)N2CCOC2C(Cl)(Cl)Cl)cc1 (stereo not given)	-2%	-3%	3%	10µM*	-7%	1%
CCOc1cc(C2C(C(=O)OC)=C(C)NC3=C2C(=O)c2ccccc23)c(Br)cc1O (stereo not given)	7%	/	-27%	?	?	/
O=C1CCc2cc([S+](=O)([O-])NC3CCOCC3)ccc2N1	/	/	/	/	3%	/
O=C1[C@H]2[C@@H](c3ccc(F)cc3)N3C(=O)N(c4cccc(Cl)c4)C(=O)[C@@]3(Cc3ccccc3)[C@H]2C(=O)N1C1CCCCC1	i	0%	3%	5.6µM*	9%	-1%

Source: PubChem BioAssay
